Results filed as inconclusive are left out. Calls of active or inactive are those of the source. The calls were made as follows: active = hit-call score of the fitted dose curve at least 0.9, where 1 is the maximum; inconclusive = response in the unintended direction; inactive = score below 0.9.
Key:
[1] = TOX21_p53_BLA_p2_viability: Viability Assessment in the Tox21 HCT-116 p53 Agonism Beta-lactamase Assay, Phase 2 (AID 2283591);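 also: actives lower the ATP signal meaning cytotoxicity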
Method in brief: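 HCT116 p53-bla cells, 4000/well, dosed after 5 h plating (217-fold dilution of DMSO stocks) and incubated 16 h at 37C. Viability taken as cellular ATP by CellTiter-Glo luminescence after 30 min RT; signal loss marks cytotoxicity.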

[2] = target: Cellular tumor antigen p53 (Homo sapiens) (UniProt P04637); test: TOX21_p53_BLA_p3_ratio: Tox21 HCT-116 p53 Agonism Beta-lactamase Assay, Ratio, Phase 3 (AID 2283596)
Method in brief: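 Cells were seeded at 4000/well, rested 5 h at 37C, then dosed with DMSO compound solutions (217-fold dilution) for 16 h. CCF4-AM substrate was loaded for 2 h at room temperature, and the 460/530 nm emission ratio was fitted for gain of signal versus DMSO.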

[3] = TOX21_p53_BLA_p4_viability: Viability Assessment in the Tox21 HCT-116 p53 Agonism Beta-lactamase Assay, Phase 4 (AID 2283597);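 also: hits lower the luminescence signal meaning cytotoxicity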
Method in brief: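 ATP content by CellTiter-Glo luminescence, 30 min RT, read after the beta-lactamase ratio step. Cells: HCT116, 4000/well, compound added after 5 h, exposure 16 h at 37C. Signal loss = reduced viability.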

[4] = target: Cellular tumor antigen p53 (Homo sapiens) (UniProt P04637); test: TOX21_p53_BLA_p5_ratio: Tox21 HCT-116 p53 Agonism Beta-lactamase Assay, Ratio, Phase 5 (AID 2283599)
Method in brief: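 HCT-116 p53-bla cells (4000/well) plated 5 h, dosed with compound (217-fold DMSO dilution) for 16 h at 37 C; CCF4-AM substrate 2 h at room temperature. Activity is the 460/530 nm emission ratio (405 nm excitation), fitted in gain-of-signal direction versus DMSO.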

[5] = TOX21_p53_BLA_p5_viability: Viability Assessment in the Tox21 HCT-116 p53 Agonism Beta-lactamase Assay, Phase 5 (AID 2283600)
Method in brief: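 ATP luminescence (CellTiter-Glo, 30 min, RT) served as the viability read-out, with loss of signal indicating cytotoxicity. Compounds in DMSO were pinned at a 217-fold dilution onto 4000 cells/well and incubated 16 h, 37C.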

[6] = target: Cellular tumor antigen p53 (Homo sapiens) (UniProt P04637); test: TOX21_p53_BLA_p4_ratio: Tox21 HCT-116 p53 Agonism Beta-lactamase Assay, Ratio, Phase 4 (AID 2283601)
Method in brief: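 HCT-116 p53 beta-lactamase reporter cells (4000/well) preincubated 5 h, then compound (217-fold dilution of DMSO stock) for 16 h at 37C. CCF4-AM substrate added 2 h at room temperature; 460/530 nm emission ratio fitted upward versus DMSO.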

[7] = TOX21_p53_BLA_p3_viability: Viability Assessment in the Tox21 HCT-116 p53 Agonism Beta-lactamase Assay, Phase 3 (AID 2283593);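 also: cells exposed to compound for 16 h before reading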
Method in brief: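 HCT116 cells, 4000/well, dosed 5 h after plating by pin transfer (217-fold dilution from DMSO stock) and incubated 16 h at 37C, 5% CO2. Viability read as ATP luminescence with CellTiter-Glo after 30 min at room temperature.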

Measured: outcome

Chain of Cellular tumor antigen p53 (Homo sapiens) (P04637 whole entry, looked up): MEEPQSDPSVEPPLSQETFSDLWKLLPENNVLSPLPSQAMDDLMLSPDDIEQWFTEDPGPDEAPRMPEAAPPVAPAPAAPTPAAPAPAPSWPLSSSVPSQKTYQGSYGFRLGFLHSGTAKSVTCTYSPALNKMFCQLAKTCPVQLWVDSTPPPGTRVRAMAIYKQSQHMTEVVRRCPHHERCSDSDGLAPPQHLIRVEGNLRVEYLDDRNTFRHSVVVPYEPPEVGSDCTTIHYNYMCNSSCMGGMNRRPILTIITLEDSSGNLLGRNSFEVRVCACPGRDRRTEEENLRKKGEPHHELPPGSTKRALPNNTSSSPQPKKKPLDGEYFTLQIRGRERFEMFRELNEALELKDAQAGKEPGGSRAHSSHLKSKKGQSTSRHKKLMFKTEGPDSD

CCC1(CC)C(=O)C=CNC1=O
not listed: [7]
inactive: all other assays above

CC(C)OS(C)(=O)=O
inactive: [1] | [7] | [4]

O=[N+]([O-])[O-].[Tl+]
inactive: [1] | [7] | [3] | [5]

Oc1ccc2c3c1O[C@H]1[C@@H](O)CC[C@@]4(O)[C@@H](C2)N(CC2CCC2)CC[C@]314
not listed: [4] | [7]
inactive: all other assays above

CCOC(=O)CBr
inactive: [1] | [7] | [3] | [6]

CC(Cl)(Cl)Cl
inactive: [1] | [7] | [4]

Cc1nnc2n1-c1ccc(Cl)cc1C(c1ccccc1Cl)=NC2
inactive: [1] | [7] | [3] | [5]

CCCCCON=O
inactive: [1] | [2] | [4]

Nc1ccccc1C(=O)O
not listed: [2] | [3]
inactive: all other assays above

Reference: PubChem BioAssay (EPA / NIEHS)
